According to the supplement of paper PMC6555819:

Each sequence was assayed on VDR homodimer (NR concentration 270 nM) (assay: PBM binding z-score (relative to random genomic background probes); higher = stronger binding; sequences stand for … in GC…GCGATTGACAGCGTAGAATGAAGG).
In short: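 The probes on custom Agilent 4×180K protein-binding microarrays were double-stranded, with 34-nt variable regions bearing direct-repeat seeds, single-nucleotide variants, half-site ablations and random human genomic background sequences. Incubation lasted 1 h with ligand-free nuclear receptor dimers in PBS pH 7.4, 2% milk, 0.02% Triton X-100, 1 mM DTT, 0.2 mg/mL BSA and 0.4 mg/ml salmon testes DNA. Antibodies against each partner (one per run) detected bound dimers, and fluorescence scans were regression-normalized. Binding z-scores take the random background probes as reference.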
For ACTATTAGTTGACACGAGGGCAACCGATAGGTTG, the PBM binding z-score was 1.07.
Work on TCATTTAGGTAAAAGGTGAAAGTCGGTGTGGTAA yielded a PBM binding z-score of 0.375.
ACTAGCAAGCCAAGTTTGGGTCACTCAAACAAAG gave a PBM binding z-score of -0.115.
Sequence AAAATGAGGTTATACGTAGATCAGGGAAGAAAGT has a PBM binding z-score of 1.13.
For CATGCAGGGTCAGCTAGGCCAGAGTAGGGACGGC, the PBM binding z-score was 1.16.
GTACCAAGGTTAATAGGTCGTTGATGAGTAGGCG showed a PBM binding z-score of 0.941.
With GCTTGTAGATCAAGGTTAAGGAAGACTAAGCTAA the PBM binding z-score was -0.459.
Work on CGAACTAGGTCATTTACAGGACAGTGAATAGTAA yielded a PBM binding z-score of 1.75.
CGAACTAGGTCAGAACAGGACAGTGAAGGATGAT showed a PBM binding z-score of -0.0967.
With TCTCGGAGGACACGAAAGATCAGAGCTCGACATC the PBM binding z-score was -0.53.
GGAACGAGTGCATTCGAGTTGATAGCATGGCGAT gave a PBM binding z-score of 4.44.
With TTCCCAAGGTGAAAGGTCGTTGATGCACGCCTTG the PBM binding z-score was 1.52.
ACTCGGAGGACCAAGGTCAGAGCTACGCCAGTGA gave a PBM binding z-score of 0.899.
For TGAATGAGCTTATAAGATCAGGGAACGTTGCAAA, the PBM binding z-score was -0.577.
TATACAGGGTCAAAGGCCAGAGTACGAATGTCGA was tested, and the PBM binding z-score was 3.4.
With TCGTATAGGTAAAGGTGAAAGTCGAACGATATGA the PBM binding z-score was 0.0316.
TTACCAAGGAGAAAGGTCGTTGATGCACGCCTTG showed a PBM binding z-score of 1.17.
In the case of CAGCCTAGGTCAAGGCCAGTATAGGAGGAACGTT, the PBM binding z-score is reported as 0.353.
TCGAGTAGGTTAGTCGGGGCATTCATCCAACATA was tested, and the PBM binding z-score was 0.435.
ACAGACCGGTGAGTGAAGGTAACTCAGCTGGACG was tested, and the PBM binding z-score was -0.72.
In the case of CTTAGCAGGCCAATCTGGGTCACTCAAGGCTTGA, the PBM binding z-score is reported as -0.119.
Sequence ATCTCGAGGTAACAAGTTCAGTGAAAGAGAGGAC has a PBM binding z-score of 2.28.
